These results are taken from PubChem BioAssay (EPA / NIEHS).

Some compounds were tested as several samples or in several runs, with calls that do not always agree. Calls of active or inactive are those of the source. Rule for the calls: active = hit-call score of the fitted dose curve at least 0.9, where 1 is the maximum; inactive = score below 0.9.

Test [1] is described as follows: ATG_M_32_CIS: Attagene CIS-FACTORIAL HepG2 Assay for M32 Transcription Factor (Internal Marker) (AID 2282949).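 Note: background control marker of the multiplexed CIS panel rather than a real target.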 To be noted: HepG2 Attagene cis-factorial M32 reporter, mRNA; actives raise or lower the signal. An outline of the steps: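 HepG2 transfectants (cis-regulated reporter transcription units) dosed 24 h. Reporter mRNA by RT-PCR plus CE, analysed as gain or loss relative to DMSO.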

Test [2] is described as follows: ATG_M_06_CIS: Attagene CIS-FACTORIAL HepG2 Assay for M06 Transcription Factor (Internal Marker) (AID 2282950). The conditions noted are these: HepG2 Attagene CIS-FACTORIAL M06 internal marker reporter; actives raise or lower the signal. The method in brief:
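Steps: transfect HepG2 with multiplexed cis-element reporter constructs; dose chemical 24 h; extract RNA with DNase treatment; reverse-transcribe, PCR-amplify, 6-FAM label, HpaI digest; separate fragments by capillary electrophoresis. Activity fitted both directions versus DMSO.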

Test [3] has as its target Hypoxia-inducible factor 1-alpha (Homo sapiens) (UniProt Q16665). Put plainly: ATG_HIF1a_CIS: Attagene CIS-FACTORIAL HepG2 Assay for human Hypoxia Inducible Factor 1 (HIF1A) (AID 2282951). To be noted: HepG2 Attagene cis-factorial HIF1a reporter transcription; actives raise or lower the signal. An outline of the steps: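 Activity is fitted in both directions relative to DMSO. Reporter transcripts are read by RT-PCR, fluorescent primer extension and capillary electrophoresis after 24 h chemical treatment. The cells are HepG2 carrying transiently transfected cis-element-driven reporter units responding to endogenous factors.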

The target of test [4] is Hepatocyte nuclear factor 6 (Homo sapiens) (UniProt Q9UBC0). Description: ATG_HNF6_CIS: Attagene CIS-FACTORIAL HepG2 Assay for human Hepatocyte Nuclear Factor 6 (HNF6) (AID 2282952). To be noted: HepG2 Attagene cis-factorial HNF6 reporter transcription; actives raise or lower the signal. The method in brief:
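First, HepG2 cells were transfected with the multiplexed cis reporter library and dosed with chemical for 24 h. Next, RNA was reverse-transcribed, PCR-amplified and fluorescently labelled. Finally, HpaI-digested fragments were read by capillary electrophoresis.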

For test [5], the target named is Heat shock factor protein 1 (Homo sapiens) (UniProt Q00613). Put plainly: ATG_HSE_CIS: Attagene CIS-FACTORIAL HepG2 Assay for human Heat Shock Transcription Factor 1 (HSE) (AID 2282953). To be noted: HepG2 HSE cis-reporter, Attagene RNA transcription; actives raise or lower the signal. An outline of the steps: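 Cells were transfected with cis-element-driven reporter constructs, dosed for 24 h, then total RNA was reverse-transcribed and reporter cDNA amplified, FAM-labelled and digested with HpaI. Fragments were resolved by capillary electrophoresis; gain or loss was fitted against DMSO.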

A short description of test [6]: ATG_MRE_CIS: Attagene CIS-FACTORIAL HepG2 Assay for human Metal Responsive Element (MRE) (AID 2282954). The conditions noted are these: HepG2 MRE cis-reporter transcription, Attagene multiplex; actives raise or lower the signal. An outline of the steps:
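Measured here is mRNA induction from an MRE cis-element reporter in HepG2 after 24 h, quantified by fluorescence of labelled RT-PCR products on capillary electrophoresis; gain- and loss-of-signal fits use DMSO as baseline.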

Test [7] is described as follows: ATG_PBREM_CIS: Attagene CIS-FACTORIAL HepG2 Assay for human Phenobarbital-responsive Enhancer Module (PBREM) (AID 2282955). To be noted: HepG2 PBREM cis-reporter, Attagene multiplexed transcription; actives raise or lower the signal. An outline of the steps: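 Endogenous transcription factor activity was read from reporter transcripts in transiently transfected human HepG2 liver cells after 24 h dosing. RT-PCR products were fluorescently labelled, HpaI-cut and sized by capillary electrophoresis; activity fitted bidirectionally against DMSO baseline.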

For test [8], the target named is Paired box protein Pax-6 (Homo sapiens) (UniProt P26367). Put plainly: ATG_Pax6_CIS: Attagene CIS-FACTORIAL HepG2 Assay for human Paired Box 6 (PAX6) (AID 2282956). To be noted: HepG2 CIS-FACTORIAL PAX6 reporter transcription, RNA readout; actives raise or lower the signal. An outline of the steps: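 DMSO-referenced bidirectional fits of reporter mRNA fluorescence; HepG2 with transient cis-promoter MRTUs, 24 h post-dose, RT-PCR plus capillary electrophoresis detection.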

Test [9] can be described thus: ATG_PXRE_CIS: Attagene CIS-FACTORIAL HepG2 Assay for human Pregnane X Receptor Element (PXRE) (AID 2282957). The conditions noted are these: HepG2 Attagene CIS-FACTORIAL PXRE reporter, mRNA; actives raise or lower the signal. The method in brief:
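After a 24 h chemical incubation, total RNA from transfected HepG2 cells was reverse-transcribed and reporter cDNA amplified, FAM-labeled, HpaI-digested and sized by capillary electrophoresis. DMSO served as baseline for bidirectional curve fitting.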

A short description of test [10]: ATG_PPRE_CIS: Attagene CIS-FACTORIAL HepG2 Assay for human Peroxisome Proliferator-activated Response Element (PPRE) (AID 2282958). The conditions noted are these: HepG2 PPRE cis-element reporter, Attagene transcription factor profiling; actives raise or lower the signal. An outline of the steps:
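Endogenous PPRE-driven transcription is measured in HepG2 cells carrying transfected multi-reporter constructs. Reporter transcripts are quantified by RT-PCR, HpaI digestion and capillary electrophoresis 24 h after dosing. DMSO baseline, bidirectional fit.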

Test [11] can be described thus: ATG_RORE_CIS: Attagene CIS-FACTORIAL HepG2 Assay for human RAR-related Orphan Receptor Element (RORE) (AID 2282959). To be noted: HepG2 Attagene cis-factorial RORE reporter, mRNA; actives raise or lower the signal. The method in brief:
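RORE reporter transcripts reflecting endogenous factor activity were read after 24 h compound exposure of transfected HepG2 cells, using reverse transcription, PCR, fluorescent labelling and capillary electrophoresis sizing. Gain or loss fitted against DMSO.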

The nature of test [12]: ATG_Sox_CIS: Attagene CIS-FACTORIAL HepG2 Assay for human SRY-box transcription factor (SOX) (AID 2282960). The conditions noted are these: HepG2 Attagene cis-factorial SOX reporter, mRNA; actives raise or lower the signal. The method in brief: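 Reporter transcripts, measured by RT-PCR and capillary electrophoresis of labelled fragments, report endogenous SOX transcription factor activity. Transiently transfected human HepG2 cells receive chemical for 24 h; changes in either direction are fitted relative to DMSO.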

The target of test [13] is Transcription factor Sp1 (Homo sapiens) (UniProt P08047). Description: ATG_Sp1_CIS: Attagene CIS-FACTORIAL HepG2 Assay for human Specificity Protein 1 (Sp1) (AID 2282961). To be noted: HepG2 Sp1 cis-reporter transcription, actives raise or lower the signal. The method in brief:
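Read-out is reporter transcript level, measured by RT-PCR and fluorescent capillary electrophoresis after 24 h chemical treatment. System: transiently transfected HepG2 cells reporting endogenous transcription factor activity; gain or loss fitted against DMSO baseline.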

The nature of test [14]: ATG_SREBP_CIS: Attagene CIS-FACTORIAL HepG2 Assay for human Sterol Regulatory Element Binding (SREBP) (AID 2282962). The conditions noted are these: HepG2 Attagene cis-factorial SREBP reporter, mRNA; actives raise or lower the signal. The method in brief:
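In this cis-format assay, HepG2 liver cells express reporters controlled by promoter elements responsive to native transcription factors. Exposure lasts 24 h; reporter mRNA fluorescence from capillary electrophoresis gives the signal, fitted bidirectionally against DMSO.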

In test [15] the target is Signal transducer and activator of transcription 3 (Homo sapiens) (UniProt P40763). Put plainly: ATG_STAT3_CIS: Attagene CIS-FACTORIAL HepG2 Assay for human Signal Transducer and Activator of Transcription 3 (STAT3) (AID 2282963). The conditions noted are these: HepG2, Attagene cis-factorial STAT3 reporter transcription; actives raise or lower the signal. An outline of the steps: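 Fluorescence intensity of 6-FAM-labelled reporter fragments, separated by capillary electrophoresis after RT-PCR, gave the signal. Cells were HepG2 transfected with cis-element reporter units and treated 24 h; fitting was bidirectional relative to DMSO.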

Test [16] can be described thus: ATG_TA_CIS: Attagene CIS-FACTORIAL HepG2 Assay for human TA Basal Promoter (AID 2282964). To be noted: HepG2 Attagene CIS-factorial TA basal promoter reporter; actives raise or lower the signal. An outline of the steps: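 Steps: transfect HepG2 with MRTUs; dose 24 h; isolate RNA, DNase-treat, reverse-transcribe; PCR and FAM-label reporter cDNA; digest with HpaI 2h at 37 C; run capillary electrophoresis. Activity fitted both directions against DMSO.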

A short description of test [17]: ATG_TCF_b_cat_CIS: Attagene CIS-FACTORIAL HepG2 Assay for human T-Cell-Factor with beta-catenin (TCF/b-cat) (AID 2282965). The conditions noted are these: HepG2 TCF/beta-catenin cis-reporter transcription, actives raise or lower the signal. An outline of the steps:
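Cells of the HepG2 line carry transiently transfected reporter units whose promoters respond to endogenous factors. Twenty-four hours post-dosing, reporter mRNA induction is measured by fluorescent RT-PCR and capillary electrophoresis, with DMSO as baseline.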

Test [18] in a line: ATG_TAL_CIS: Attagene CIS-FACTORIAL HepG2 Assay for human TAL Basal Promoter (AID 2282966).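 Note: background control endpoint measuring basal TAL promoter reporter mRNA not a specific factor.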 The conditions noted are these: HepG2 Attagene cis-factorial TAL promoter reporter; actives raise or lower the signal. The method in brief: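 Basal-promoter background-control endpoint from a multiplexed HepG2 reporter panel. Cells were exposed 24 h, then reporter mRNA was read by RT-PCR/CE fluorescence and fitted in both directions relative to DMSO.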

A short description of test [19]: ATG_TGFb_CIS: Attagene CIS-FACTORIAL HepG2 Assay for human Transforming Growth Factor (TGF) (AID 2282967). The conditions noted are these: HepG2 Attagene CIS TGFb reporter, mRNA transcription; actives raise or lower the signal. The method in brief: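 Cells were dosed for 24 hours, after which total RNA was reverse-transcribed and reporter sequences amplified, labeled and sized by capillary electrophoresis. Activity was fitted in both directions against DMSO.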

Test [20] is described as follows: ATG_VDRE_CIS: Attagene CIS-FACTORIAL HepG2 Assay for human Vitamin D Receptor Element (VDRE) (AID 2282968). To be noted: HepG2 VDRE cis-reporter transcription, actives raise or lower the signal. The method in brief:
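Compounds were applied for 24 h to HepG2 cells transfected with promoter-regulated reporter units. Total RNA was reverse-transcribed, and reporter amplicons were fluorescently labelled and sized by capillary electrophoresis.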

Chain of Hepatocyte nuclear factor 6 (Homo sapiens) (Q9UBC0 whole entry, looked up, the tested form may be a part): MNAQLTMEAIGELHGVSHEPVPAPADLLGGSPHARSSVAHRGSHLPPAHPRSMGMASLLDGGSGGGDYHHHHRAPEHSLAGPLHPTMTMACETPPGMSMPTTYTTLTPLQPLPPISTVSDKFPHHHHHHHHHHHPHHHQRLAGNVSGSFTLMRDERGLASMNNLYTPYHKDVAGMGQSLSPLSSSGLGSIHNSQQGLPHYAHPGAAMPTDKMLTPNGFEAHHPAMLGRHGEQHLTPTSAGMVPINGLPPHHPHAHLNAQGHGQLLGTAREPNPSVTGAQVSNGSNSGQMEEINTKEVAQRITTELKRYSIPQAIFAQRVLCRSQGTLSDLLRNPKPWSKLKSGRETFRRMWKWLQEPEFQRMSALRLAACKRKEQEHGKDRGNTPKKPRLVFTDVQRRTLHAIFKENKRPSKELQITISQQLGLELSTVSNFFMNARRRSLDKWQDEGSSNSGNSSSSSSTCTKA
Chain of Signal transducer and activator of transcription 3 (Homo sapiens) (P40763 whole entry, looked up, the tested form may be a part): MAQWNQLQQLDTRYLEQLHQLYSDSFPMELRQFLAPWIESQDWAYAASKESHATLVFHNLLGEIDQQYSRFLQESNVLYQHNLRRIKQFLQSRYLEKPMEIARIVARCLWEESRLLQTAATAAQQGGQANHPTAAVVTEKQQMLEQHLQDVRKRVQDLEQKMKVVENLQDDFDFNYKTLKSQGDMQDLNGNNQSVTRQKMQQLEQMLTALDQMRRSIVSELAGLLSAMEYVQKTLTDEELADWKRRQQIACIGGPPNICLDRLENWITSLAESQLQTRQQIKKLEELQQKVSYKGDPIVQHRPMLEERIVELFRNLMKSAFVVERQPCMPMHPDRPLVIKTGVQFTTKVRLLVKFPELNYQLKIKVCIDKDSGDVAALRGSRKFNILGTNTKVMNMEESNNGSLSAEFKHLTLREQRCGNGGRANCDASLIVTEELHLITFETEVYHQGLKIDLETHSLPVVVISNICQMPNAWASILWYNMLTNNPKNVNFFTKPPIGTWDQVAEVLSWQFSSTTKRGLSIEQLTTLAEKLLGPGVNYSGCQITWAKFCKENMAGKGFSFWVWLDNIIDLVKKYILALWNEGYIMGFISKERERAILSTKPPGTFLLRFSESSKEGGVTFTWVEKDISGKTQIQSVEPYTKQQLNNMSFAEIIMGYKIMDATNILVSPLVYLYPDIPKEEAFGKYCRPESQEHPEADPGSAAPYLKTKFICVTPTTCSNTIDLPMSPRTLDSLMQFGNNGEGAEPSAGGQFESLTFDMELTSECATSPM
Chain of Paired box protein Pax-6 (Homo sapiens) (P26367 whole entry, looked up): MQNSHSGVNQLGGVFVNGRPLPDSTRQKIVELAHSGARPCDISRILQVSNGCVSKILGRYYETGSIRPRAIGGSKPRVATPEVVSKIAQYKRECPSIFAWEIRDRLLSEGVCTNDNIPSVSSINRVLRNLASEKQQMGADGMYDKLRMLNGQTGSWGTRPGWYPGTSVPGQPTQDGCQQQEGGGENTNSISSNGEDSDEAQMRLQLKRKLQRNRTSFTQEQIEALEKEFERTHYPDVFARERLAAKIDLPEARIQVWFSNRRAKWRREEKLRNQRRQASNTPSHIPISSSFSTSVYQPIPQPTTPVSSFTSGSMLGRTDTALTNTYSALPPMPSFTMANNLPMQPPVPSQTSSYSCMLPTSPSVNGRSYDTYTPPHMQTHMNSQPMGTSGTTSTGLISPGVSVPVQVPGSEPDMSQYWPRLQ
Chain of Heat shock factor protein 1 (Homo sapiens) (Q00613 whole entry, looked up, the tested form may be a part): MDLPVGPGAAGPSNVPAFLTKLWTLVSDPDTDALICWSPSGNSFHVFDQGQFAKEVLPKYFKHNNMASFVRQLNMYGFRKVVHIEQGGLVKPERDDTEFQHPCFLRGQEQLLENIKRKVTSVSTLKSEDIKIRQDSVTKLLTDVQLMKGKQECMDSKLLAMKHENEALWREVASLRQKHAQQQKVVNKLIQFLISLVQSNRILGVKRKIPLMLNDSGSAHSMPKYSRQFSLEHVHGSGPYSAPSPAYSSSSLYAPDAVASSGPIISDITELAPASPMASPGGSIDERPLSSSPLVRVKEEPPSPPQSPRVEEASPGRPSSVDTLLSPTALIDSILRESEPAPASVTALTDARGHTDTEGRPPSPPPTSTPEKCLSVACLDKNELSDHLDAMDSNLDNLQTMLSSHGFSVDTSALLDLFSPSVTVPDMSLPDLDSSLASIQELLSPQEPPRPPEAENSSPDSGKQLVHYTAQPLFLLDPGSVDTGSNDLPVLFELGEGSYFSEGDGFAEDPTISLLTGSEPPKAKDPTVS
Chain of Hypoxia-inducible factor 1-alpha (Homo sapiens) (Q16665 whole entry, looked up): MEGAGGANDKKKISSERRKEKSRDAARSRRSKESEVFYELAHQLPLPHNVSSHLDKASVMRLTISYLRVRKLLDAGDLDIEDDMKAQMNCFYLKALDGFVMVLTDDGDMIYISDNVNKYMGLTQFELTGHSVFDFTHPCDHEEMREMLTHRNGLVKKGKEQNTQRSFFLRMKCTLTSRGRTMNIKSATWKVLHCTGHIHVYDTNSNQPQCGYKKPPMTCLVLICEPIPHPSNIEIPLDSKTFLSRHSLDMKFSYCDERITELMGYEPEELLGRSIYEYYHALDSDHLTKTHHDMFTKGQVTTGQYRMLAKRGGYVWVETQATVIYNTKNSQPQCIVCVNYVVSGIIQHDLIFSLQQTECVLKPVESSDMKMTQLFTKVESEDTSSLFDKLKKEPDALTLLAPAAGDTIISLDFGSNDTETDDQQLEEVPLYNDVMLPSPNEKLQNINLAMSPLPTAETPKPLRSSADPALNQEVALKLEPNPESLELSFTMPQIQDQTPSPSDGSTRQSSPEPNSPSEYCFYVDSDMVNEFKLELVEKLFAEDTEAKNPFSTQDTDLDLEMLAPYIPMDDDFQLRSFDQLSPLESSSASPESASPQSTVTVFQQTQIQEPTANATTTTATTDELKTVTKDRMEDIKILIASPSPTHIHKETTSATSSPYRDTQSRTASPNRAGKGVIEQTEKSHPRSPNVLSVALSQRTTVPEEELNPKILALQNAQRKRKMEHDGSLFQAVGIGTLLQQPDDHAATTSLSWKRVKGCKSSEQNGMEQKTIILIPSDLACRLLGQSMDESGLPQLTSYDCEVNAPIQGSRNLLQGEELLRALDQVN
Chain of Transcription factor Sp1 (Homo sapiens) (P08047 whole entry, looked up): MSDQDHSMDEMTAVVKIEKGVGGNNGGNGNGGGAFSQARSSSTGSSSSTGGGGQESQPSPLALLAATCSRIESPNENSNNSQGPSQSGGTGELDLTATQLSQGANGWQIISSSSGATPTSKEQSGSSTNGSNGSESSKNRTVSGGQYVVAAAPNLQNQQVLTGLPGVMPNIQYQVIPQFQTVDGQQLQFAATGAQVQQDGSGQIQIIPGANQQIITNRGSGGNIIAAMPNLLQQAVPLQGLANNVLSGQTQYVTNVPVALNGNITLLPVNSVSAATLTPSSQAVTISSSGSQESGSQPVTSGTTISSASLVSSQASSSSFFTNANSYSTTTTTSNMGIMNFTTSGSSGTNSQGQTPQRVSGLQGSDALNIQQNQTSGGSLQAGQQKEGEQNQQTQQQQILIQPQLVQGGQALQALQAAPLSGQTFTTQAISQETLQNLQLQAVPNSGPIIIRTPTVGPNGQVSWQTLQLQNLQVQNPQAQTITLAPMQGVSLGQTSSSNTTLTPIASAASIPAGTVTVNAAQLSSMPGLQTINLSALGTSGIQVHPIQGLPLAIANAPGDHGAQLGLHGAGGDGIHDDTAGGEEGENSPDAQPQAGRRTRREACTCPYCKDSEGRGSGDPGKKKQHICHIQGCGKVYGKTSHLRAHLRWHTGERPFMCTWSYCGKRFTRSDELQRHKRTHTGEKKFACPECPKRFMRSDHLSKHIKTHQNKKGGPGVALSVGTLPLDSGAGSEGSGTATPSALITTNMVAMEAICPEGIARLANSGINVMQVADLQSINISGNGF

For `O=C(F)C(F)(F)C(F)(F)C(F)(F)C(=O)F`, the compound was called inactive in [1], in test [2], in test [3], in test [4], in test [5] and in [6]. For the same compound, the result in [7], in [8], in test [9], in [10], in [11] and in test [12] was inactive. Moreover, the outcome in test [13], in test [14], in test [15], in test [16], in [17] and in [18] was inactive. The outcome in test [19] and in test [20] was inactive.
Turning to `Oc1c(Cl)ccc(Cl)c1Cl`, the result in test [1], in test [2], in [3], in [4], in [5] and in test [6] was inactive. Further, the result in test [7], in test [8], in test [11], in [12], in test [13] and in test [14] was inactive. The result in [15], in test [16], in test [17], in test [18], in [19] and in test [20] was inactive. The AC50 is 49.8 µM (active) in [9] and 40.4 µM (active) in [10].
With `CNNCc1ccc(C(=O)NC(C)C)cc1`, the result in test [1], in [2], in test [3], in test [4], in [5] and in [6] was inactive. The result in test [7], in test [8], in test [9], in test [10], in [12] and in test [13] was inactive. For the same compound, the compound was classed as inactive in [15], in test [16], in test [17], in test [18], in test [19] and in [20]. Moreover, the concentration at half-maximal activity (AC50) in test [9] was 25.7 µM (active).
With `O=C(O)CCC(F)(F)C(F)(F)C(F)(F)C(F)(F)C(F)(F)C(F)(F)F`, the outcome in [1], in test [2], in [3], in [4], in [5] and in test [6] was inactive. The outcome in test [7], in test [8], in test [9], in test [10], in [11] and in test [12] was inactive. The compound was called inactive in test [13], in test [14], in test [15], in [16], in test [17] and in [18]. For the same compound, the compound was classed as inactive in [19] and in test [20].
Consider `Cn1sccc1=O`, for which the result in test [1], in test [2], in test [3], in test [4], in [7] and in [10] was inactive. Moreover, the compound was classed as inactive in test [11], in [15], in test [16], in [18], in test [19] and in [20]. Besides, the AC50 in test [5] was 161 µM (active); in [6], 163 µM (active); in [8], 159 µM (active); in test [9] it was 142 µM (active); in test [12], 154 µM (active); in [13] it was 153 µM (active). In addition, the AC50 was 161 µM (active) in test [14] and 92.9 µM (active) in [17].
In the case of `O=C(O)CN(CCCN(CC(=O)O)CC(=O)O)CC(=O)O`, the outcome in test [1], in [2], in [3], in test [4], in test [5] and in test [6] was inactive. For the same compound, the result in test [7], in test [8], in [9], in [10], in test [11] and in test [12] was inactive. Also, the compound was called inactive in [13], in [14], in [15], in [16], in test [17] and in test [18]. Further, the call in test [19] and in test [20] was inactive.

What is called AC50 is the concentration giving half of the maximal activity seen.
